The source of these data is the supplement of paper PMC10849652.

Targets with a hit are over-represented here; the source holds about 7,900 in all. About 0.6% of all pairs of compound and target were hits. Unmarked numbers belong to inactive results.

Chain of UniProt Q9UJY4 (Q9UJY4 whole entry, looked up): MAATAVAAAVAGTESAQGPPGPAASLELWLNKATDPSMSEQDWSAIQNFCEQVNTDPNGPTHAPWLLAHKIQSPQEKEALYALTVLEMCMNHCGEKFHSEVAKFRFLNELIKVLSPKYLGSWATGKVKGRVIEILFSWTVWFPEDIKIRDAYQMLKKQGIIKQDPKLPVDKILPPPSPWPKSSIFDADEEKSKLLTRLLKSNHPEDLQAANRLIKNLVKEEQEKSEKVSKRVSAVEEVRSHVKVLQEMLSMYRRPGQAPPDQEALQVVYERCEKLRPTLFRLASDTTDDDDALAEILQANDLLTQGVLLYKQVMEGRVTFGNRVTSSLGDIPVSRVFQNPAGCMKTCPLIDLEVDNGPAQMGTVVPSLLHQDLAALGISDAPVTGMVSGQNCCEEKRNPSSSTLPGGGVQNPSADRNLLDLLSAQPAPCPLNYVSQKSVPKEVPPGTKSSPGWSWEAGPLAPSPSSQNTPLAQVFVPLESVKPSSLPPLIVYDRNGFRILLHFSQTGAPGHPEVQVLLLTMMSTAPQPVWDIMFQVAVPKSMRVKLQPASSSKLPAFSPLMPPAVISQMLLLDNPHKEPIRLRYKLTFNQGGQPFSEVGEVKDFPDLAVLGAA
Chain of UniProt Q7Z4H3 (Q7Z4H3 whole entry, looked up): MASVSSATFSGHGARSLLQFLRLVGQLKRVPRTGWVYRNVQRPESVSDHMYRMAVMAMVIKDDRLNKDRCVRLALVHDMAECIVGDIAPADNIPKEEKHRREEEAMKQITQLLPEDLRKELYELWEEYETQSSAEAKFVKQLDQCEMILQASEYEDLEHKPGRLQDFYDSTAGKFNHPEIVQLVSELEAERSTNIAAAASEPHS
Chain of UniProt O15228 (O15228 whole entry, looked up): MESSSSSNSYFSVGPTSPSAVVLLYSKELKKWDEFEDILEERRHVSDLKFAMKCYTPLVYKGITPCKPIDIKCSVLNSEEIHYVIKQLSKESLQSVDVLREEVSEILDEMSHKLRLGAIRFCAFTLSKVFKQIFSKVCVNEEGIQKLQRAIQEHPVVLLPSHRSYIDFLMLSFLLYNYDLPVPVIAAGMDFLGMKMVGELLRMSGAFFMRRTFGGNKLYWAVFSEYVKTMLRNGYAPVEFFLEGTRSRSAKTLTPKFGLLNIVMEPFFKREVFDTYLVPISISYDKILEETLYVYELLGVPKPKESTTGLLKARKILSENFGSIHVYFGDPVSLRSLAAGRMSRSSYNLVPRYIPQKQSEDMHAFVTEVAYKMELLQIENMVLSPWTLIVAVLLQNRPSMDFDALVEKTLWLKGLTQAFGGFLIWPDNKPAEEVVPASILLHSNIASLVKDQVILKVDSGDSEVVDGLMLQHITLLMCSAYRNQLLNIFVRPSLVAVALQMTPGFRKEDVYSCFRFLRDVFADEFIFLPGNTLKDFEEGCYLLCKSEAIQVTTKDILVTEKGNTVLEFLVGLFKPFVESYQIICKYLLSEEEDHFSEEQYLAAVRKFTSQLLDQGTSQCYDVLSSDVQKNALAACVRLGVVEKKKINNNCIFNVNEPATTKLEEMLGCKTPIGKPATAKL
Chain of UniProt P52657 (P52657 whole entry, looked up): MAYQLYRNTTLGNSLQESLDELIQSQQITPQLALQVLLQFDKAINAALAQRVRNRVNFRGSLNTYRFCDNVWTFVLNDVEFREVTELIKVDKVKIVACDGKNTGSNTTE
Chain of UniProt P09105 (P09105 whole entry, looked up): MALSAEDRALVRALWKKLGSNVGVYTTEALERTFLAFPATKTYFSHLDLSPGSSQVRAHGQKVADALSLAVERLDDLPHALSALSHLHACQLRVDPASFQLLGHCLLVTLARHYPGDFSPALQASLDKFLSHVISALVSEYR
Chain of UniProt P49840 (P49840 whole entry, looked up): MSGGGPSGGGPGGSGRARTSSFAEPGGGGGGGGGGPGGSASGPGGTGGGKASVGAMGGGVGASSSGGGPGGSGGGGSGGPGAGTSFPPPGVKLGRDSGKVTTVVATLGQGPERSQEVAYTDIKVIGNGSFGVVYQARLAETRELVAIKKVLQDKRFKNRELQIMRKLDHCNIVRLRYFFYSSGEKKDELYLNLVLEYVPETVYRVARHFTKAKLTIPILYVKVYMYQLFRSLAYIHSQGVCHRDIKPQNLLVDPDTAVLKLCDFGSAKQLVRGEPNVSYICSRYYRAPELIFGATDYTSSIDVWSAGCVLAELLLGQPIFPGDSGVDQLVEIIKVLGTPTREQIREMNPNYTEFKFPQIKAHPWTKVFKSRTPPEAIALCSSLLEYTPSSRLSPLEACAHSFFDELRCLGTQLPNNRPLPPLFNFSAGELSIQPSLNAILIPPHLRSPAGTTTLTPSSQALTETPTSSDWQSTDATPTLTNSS
Chain of UniProt P07910 (P07910 whole entry, looked up): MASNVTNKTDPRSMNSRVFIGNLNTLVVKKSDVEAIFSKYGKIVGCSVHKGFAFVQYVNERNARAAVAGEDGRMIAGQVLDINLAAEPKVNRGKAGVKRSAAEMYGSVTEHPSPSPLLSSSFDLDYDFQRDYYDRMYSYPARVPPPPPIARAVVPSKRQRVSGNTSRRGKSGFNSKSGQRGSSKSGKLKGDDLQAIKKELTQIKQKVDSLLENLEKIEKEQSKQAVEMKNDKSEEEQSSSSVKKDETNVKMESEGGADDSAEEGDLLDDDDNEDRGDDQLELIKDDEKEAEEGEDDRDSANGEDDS
Chain of UniProt Q86VS8 (Q86VS8 whole entry, looked up): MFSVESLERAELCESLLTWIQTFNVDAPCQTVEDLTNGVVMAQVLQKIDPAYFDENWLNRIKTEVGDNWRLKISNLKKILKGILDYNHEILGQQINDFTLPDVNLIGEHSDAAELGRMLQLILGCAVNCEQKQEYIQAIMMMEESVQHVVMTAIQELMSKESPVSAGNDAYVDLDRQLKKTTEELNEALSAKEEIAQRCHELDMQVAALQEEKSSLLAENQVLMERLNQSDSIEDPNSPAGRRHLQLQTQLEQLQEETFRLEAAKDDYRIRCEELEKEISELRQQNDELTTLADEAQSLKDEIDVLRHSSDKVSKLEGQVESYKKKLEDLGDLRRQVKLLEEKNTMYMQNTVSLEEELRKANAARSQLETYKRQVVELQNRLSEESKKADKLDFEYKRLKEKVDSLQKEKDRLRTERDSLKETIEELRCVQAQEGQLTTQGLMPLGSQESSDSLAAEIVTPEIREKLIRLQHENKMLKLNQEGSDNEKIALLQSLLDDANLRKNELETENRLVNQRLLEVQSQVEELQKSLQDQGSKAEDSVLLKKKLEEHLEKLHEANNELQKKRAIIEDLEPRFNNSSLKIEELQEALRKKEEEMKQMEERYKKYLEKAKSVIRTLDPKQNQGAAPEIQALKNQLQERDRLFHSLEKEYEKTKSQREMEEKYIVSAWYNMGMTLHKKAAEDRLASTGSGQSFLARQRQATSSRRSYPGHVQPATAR
Chain of UniProt P06865 (P06865 whole entry, looked up): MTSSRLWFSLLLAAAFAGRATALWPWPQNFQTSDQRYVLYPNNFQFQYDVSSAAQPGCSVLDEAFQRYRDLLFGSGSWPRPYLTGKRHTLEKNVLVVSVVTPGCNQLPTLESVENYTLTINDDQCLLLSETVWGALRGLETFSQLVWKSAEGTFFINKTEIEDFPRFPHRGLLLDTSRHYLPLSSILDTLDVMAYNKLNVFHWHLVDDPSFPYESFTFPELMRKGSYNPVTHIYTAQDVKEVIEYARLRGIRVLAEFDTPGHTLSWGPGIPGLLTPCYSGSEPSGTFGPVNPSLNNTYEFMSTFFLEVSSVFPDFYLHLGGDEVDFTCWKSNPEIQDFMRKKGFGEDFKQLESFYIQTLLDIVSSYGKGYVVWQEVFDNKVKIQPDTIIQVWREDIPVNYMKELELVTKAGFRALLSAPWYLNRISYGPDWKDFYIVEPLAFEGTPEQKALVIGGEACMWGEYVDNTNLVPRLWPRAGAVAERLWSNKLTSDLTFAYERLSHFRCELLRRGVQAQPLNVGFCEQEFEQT
Chain of UniProt Q00403 (Q00403 whole entry, looked up): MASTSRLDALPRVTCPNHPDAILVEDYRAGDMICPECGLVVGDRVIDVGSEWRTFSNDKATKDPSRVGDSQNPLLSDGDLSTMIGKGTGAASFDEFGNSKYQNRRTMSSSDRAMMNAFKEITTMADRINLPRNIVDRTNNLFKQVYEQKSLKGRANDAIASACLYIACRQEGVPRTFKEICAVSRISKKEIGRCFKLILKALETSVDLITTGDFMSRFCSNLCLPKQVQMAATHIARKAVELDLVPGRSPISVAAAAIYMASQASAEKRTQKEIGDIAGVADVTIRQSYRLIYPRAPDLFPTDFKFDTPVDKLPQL
Chain of UniProt O60725 (O60725 whole entry, looked up): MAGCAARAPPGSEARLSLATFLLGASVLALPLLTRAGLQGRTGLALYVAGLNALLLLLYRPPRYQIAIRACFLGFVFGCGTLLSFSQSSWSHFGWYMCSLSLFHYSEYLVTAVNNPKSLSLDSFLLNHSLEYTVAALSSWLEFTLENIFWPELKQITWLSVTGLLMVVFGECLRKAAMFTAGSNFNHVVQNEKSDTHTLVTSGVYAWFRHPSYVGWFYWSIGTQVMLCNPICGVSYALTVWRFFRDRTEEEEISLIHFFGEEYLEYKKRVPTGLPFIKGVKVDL
Chain of UniProt O15347 (O15347 whole entry, looked up): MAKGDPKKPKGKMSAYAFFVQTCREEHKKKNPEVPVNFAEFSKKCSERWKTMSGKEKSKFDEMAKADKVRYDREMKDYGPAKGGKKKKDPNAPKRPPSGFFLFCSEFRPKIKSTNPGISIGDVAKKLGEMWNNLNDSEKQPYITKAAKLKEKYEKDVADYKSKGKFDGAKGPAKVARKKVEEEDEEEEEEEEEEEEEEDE
Chain of UniProt Q9H4A6 (Q9H4A6 whole entry, looked up): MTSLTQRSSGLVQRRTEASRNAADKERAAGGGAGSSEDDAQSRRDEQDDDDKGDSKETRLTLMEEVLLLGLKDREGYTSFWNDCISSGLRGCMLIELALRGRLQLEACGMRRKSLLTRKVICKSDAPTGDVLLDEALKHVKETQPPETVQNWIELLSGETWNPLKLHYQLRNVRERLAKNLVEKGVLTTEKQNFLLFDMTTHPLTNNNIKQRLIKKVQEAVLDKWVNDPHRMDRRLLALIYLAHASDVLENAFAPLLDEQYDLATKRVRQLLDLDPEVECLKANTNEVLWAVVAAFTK

Compound in one assay: CC1=C(C=C(C=C1)NC(=O)C2=CC(=CC=C2)N(C)C)NC(=O)C3=CC=C(C=C3)O
In words: log2 fold change, soluble protein after heating vs DMSO (PISA); higher = thermal stabilisation; K562 cells, 10 uM, 30 min; active = over 0.2 and 3.5 SD of the protein, either way, in both replicates (recomputed). In outline:
(§1)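 Quantification of soluble protein used TMTpro 16plex LC-MS/MS, with channel sums equalised. Samples were the supernatant after 21,000xg for 90 min of pooled aliquots from K562 cells (2×10^6 cells/mL) treated with 10 μM compound for 30 min, heated for 3 min over 48°C-58°C, and extracted in PBS with 0.5% NP-40 at 4°C. Values, from duplicates, describe thermal stability against control samples on a log2 fold-change scale.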
In the case of GNPAT (UniProt O15228), the log2 fold change is -0.046.
For the target GOPC (UniProt Q9HD26), the log2 fold change was 0.018.
The same measure, in the same setting: for HPCAL1 (UniProt P37235) the value was 0.012; for GTF2A2 (UniProt P52657), -0.029; for GSK3A (UniProt P49840), 0.009.
Take HBQ1 (UniProt P09105): the log2 fold change was -0.14.
Turning to HOOK3 (UniProt Q86VS8), the log2 fold change is -0.023.
On the same count and under the same terms, the figure for HEXA (UniProt P06865) is 0.022; for GGA2 (UniProt Q9UJY4) it is 0.033.
Same read-out and setting: for HNRNPC isoform 2 (UniProt P07910) the value was -0.074.
The same measure, in the same setting: for H2AFX (UniProt P16104) the value was -0.006.
For HDDC2 (UniProt Q7Z4H3), the log2 fold change was -0.03.

Compound in the next assay: CC1=CC=C(C=C1)SC2=C3C=C(SC3=CN=C2)C(=O)N
Described as above. Summed up: as §1
For the target GNB2 (UniProt P62879), the log2 fold change was -0.053.
Still for that read-out and setting: for GTF2B (UniProt Q00403) the value was 0.097.
Same read-out and setting: the figure for GTF2E1 (UniProt P29083) is 0.011; for GPX4 (UniProt P36969) it is 0.095.
HMGB3 (UniProt O15347): the log2 fold change was 0.006.
The same measure, in the same setting: the figure for GAPVD1 isoform 6 (UniProt Q14C86) is 0.046; for FNTB (UniProt P49356) it is 0.
On to FKBP4 (UniProt Q02790), for which the log2 fold change is 0.015.
The same measure, in the same setting: for IFRD1 (UniProt O00458) the value was 0.098; for IFT80 isoform 3 (UniProt Q9P2H3), 0.004; for IFI30 (UniProt P13284), 0.018.
Still for that read-out and setting: for GALNT1 (UniProt Q10472) the value was 0.03; for FUBP3 (UniProt Q96I24), 0.01.
The same measure, in the same setting: for ICMT (UniProt O60725) the value was -0.079; for GCC2 (UniProt Q8IWJ2), -0.016; for HIC2 (UniProt Q96JB3), -0.005.
Turning to HRC (UniProt P23327), the log2 fold change was 0.008.
Same read-out and setting: for HSD17B12 (UniProt Q53GQ0) the value was 0.
Still for that read-out and setting: the figure for HMGCR isoform 3 (UniProt P04035) is 0.061; for GOLPH3 (UniProt Q9H4A6) it is -0.017.
For GEMIN5 (UniProt Q8TEQ6), the log2 fold change was 0.009.
Same read-out and setting: the figure for FUCA2 (UniProt Q9BTY2) is 0.016; for HNRNPH1 (UniProt P31943) it is 0.005; for GNPAT (UniProt O15228) it is 0.007.
For the target GOPC (UniProt Q9HD26), the log2 fold change was -0.051.
Still for that read-out and setting: for HPCAL1 (UniProt P37235) the value was 0.048; for GTF2A2 (UniProt P52657), 0.052; for GSK3A (UniProt P49840), 0.197.
The same measure, in the same setting: for HBQ1 (UniProt P09105) the value was 0.025; for HOOK3 (UniProt Q86VS8), -0.014; for HEXA (UniProt P06865), -0.019.
For GGA2 (UniProt Q9UJY4), the log2 fold change is -0.047.
Regarding HNRNPC isoform 2 (UniProt P07910), the log2 fold change was -0.349.
The same measure, in the same setting: for H2AFX (UniProt P16104) the value was -0.231; for HDDC2 (UniProt Q7Z4H3), 0.014.

Compound in the next assay: CC1=NC(=CC=C1)C2=C(N=C(N2)C(C)(C)C)C3=CC4=NC=CN=C4C=C3
The description is as above. Summed up:
as §1
For the target GNB2 (UniProt P62879), the log2 fold change was -0.018.
Turning to GTF2B (UniProt Q00403), the log2 fold change is 0.097.
On the same count and under the same terms, for GTF2E1 (UniProt P29083) the value was 0.115.
On the same count and under the same terms, the figure for GPX4 (UniProt P36969) is 0.06; for HMGB3 (UniProt O15347) it is 0.011.
With GAPVD1 isoform 6 (UniProt Q14C86), the log2 fold change is 0.019.
For FNTB (UniProt P49356), the log2 fold change is 0.
Still for that read-out and setting: the figure for FKBP4 (UniProt Q02790) is 0.045; for IFRD1 (UniProt O00458) it is -0.04.
On the same count and under the same terms, for IFT80 isoform 3 (UniProt Q9P2H3) the value was 0.005; for IFI30 (UniProt P13284), -0.046; for GALNT1 (UniProt Q10472), 0.067.
With FUBP3 (UniProt Q96I24), the log2 fold change is 0.122.
The same measure, in the same setting: the figure for ICMT (UniProt O60725) is 0.072.
Same read-out and setting: for GCC2 (UniProt Q8IWJ2) the value was -0.031; for HIC2 (UniProt Q96JB3), -0.093.
Regarding HRC (UniProt P23327), the log2 fold change was 0.005.
With HSD17B12 (UniProt Q53GQ0), the log2 fold change was 0.022.
On the same count and under the same terms, for HMGCR isoform 3 (UniProt P04035) the value was -0.115; for GOLPH3 (UniProt Q9H4A6), 0.022.
As for GEMIN5 (UniProt Q8TEQ6), the log2 fold change is -0.013.
On the same count and under the same terms, for FUCA2 (UniProt Q9BTY2) the value was -0.02; for HNRNPH1 (UniProt P31943), 0.047.
On the same count and under the same terms, for GNPAT (UniProt O15228) the value was 0.
The same measure, in the same setting: for GOPC (UniProt Q9HD26) the value was -0.066; for HPCAL1 (UniProt P37235), 0.032.
Take GTF2A2 (UniProt P52657): the log2 fold change is 0.03.
Still for that read-out and setting: for GSK3A (UniProt P49840) the value was 0.021.
Consider HBQ1 (UniProt P09105), for which the log2 fold change was 0.052.
On to HOOK3 (UniProt Q86VS8), for which the log2 fold change was -0.039.
With HEXA (UniProt P06865), the log2 fold change was 0.004.
Same read-out and setting: for GGA2 (UniProt Q9UJY4) the value was 0.06; for HNRNPC isoform 2 (UniProt P07910), -0.045; for H2AFX (UniProt P16104), -0.073.
As for HDDC2 (UniProt Q7Z4H3), the log2 fold change was 0.029.
